Screening results as filed in PubChem BioAssay.
HCV inhibitor: inhibitors of hepatitis C virus infection | Huh7.5.1 HCVcc-Cre infection, luciferase reporter, 44 h | Potency, µM (highest dose often 41.8 µM), for inactives: top-dose activity change, negative = inhibition, usual class: inhibitors | 340,000 compounds, 3.4% hits | AID 651820; note: potency is the fitted concentration of half-maximal effect
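A cell-based infection assay in which seeded cells (1,000 per well) receive test compound after 4 h, are inoculated with HCVcc-Cre at approximately 0.5 moi, and are incubated 44 h before luminescence detection.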
HCMV inh: human cytomegalovirus inhibition | 410,000 compounds, 4.5% hits | AID 1259415 | HFF cells, HCMV-luciferase reporter, 72 h; active compounds read low | activity change, negative = inhibition, % at 57.5 µM; in the data active = activity change below about -60%; inconclusive = no clear call, values can overlap the other calls; inactive = above about -39%
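Two compound doses tested in HFFs infected with HCMV-luciferase, MOI 1 PFU/cell, 72 h at 37C. Lysate luminescence read with OneGlo; data normalized against buffer-only and 10uM Salinomycin inhibitor controls.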
Pf growth 96h: inhibits malaria parasite growth, 96 h | P. falciparum luciferase reporter growth, 96 h | Potency, µM (highest dose often 28.7 µM), for inactives: at the top dose activity change, negative = inhibition, actives largely listed as inhibitors | 320,000 compounds, 6.9% hits; note: potency is the fitted concentration of half-maximal effect
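Plates of compound plus infected erythrocytes (2% hematocrit, 0.05% parasitemia final) incubate 96 hours, 37 C, 5% CO2. Detection reagent added; reduced luminescence from the parasites' luciferase reporter flags inhibition.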
Pf growth 48h: inhibits P. falciparum growth in the first generation, 48 h | Potency, µM (top dose mostly 28.7 µM), inactives show top-dose activity change, negative = inhibition, usual class: inhibitors | 310,000 compounds, 5.9% hits | P. falciparum luciferase growth in erythrocytes, 48 h; note: potency is the fitted concentration of half-maximal effect
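Luciferase-expressing P. falciparum in infected erythrocytes (2% hematocrit, 0.1% parasitemia final) in RPMI 1640/0.5% Albumax were exposed to compound for 48 hours at 37 C, 5% CO2; growth read as luminescence.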
* = called active by the depositor; ? = inconclusive; nt = no result given; [ ] = dose if it differs, or a comment. Shown are actives, neighbours in structure and some others; about 13% of the full set was active somewhere. Unless noted, calls come from the whole dose curve; as a rule, active = well fitted inhibition curve with a large enough effect; inconclusive = small, poorly fitted or top-dose-only effect, or another doubt; inactive = no such curve, though single readings can be large or run the other way. % is set by controls: 0 for no effect and ±100 for the full control effect.

SMILES | HCV inhibitor | HCMV inh | Pf growth 96h | Pf growth 48h
COc1ccccc1NC(=O)C1=C(C)Nc2c(C(=O)Nc3ccc(C)cc3)cnn2C1c1cccc(OC)c1OC (stereo unspecified) | nt | 65.1 | nt | nt
COCCN1Cc2cccc(C(=O)Nc3ccc(C)c(F)c3)c2C1=O | nt | -11.8 | nt | nt
Cc1cccc(-n2c(-c3ccco3)nc3nc4ccccc4nc32)c1 | 6.1% | nt | -6.9% | 0.6%
COc1cc(NC(=O)c2csc(C(O)c3ccc(C(C)(C)C)cc3)n2)cc(OC)c1OC (stereo unspecified) | nt | 20.0 | nt | nt
O=C(CCc1ccc(S(=O)(=O)NCCc2ccccc2)cc1)N1CCN(Cc2ccc3c(c2)OCO3)CC1 | nt | -89.4* | ? | nt
CCOC(=O)c1nnn(-c2nonc2N)c1CSc1ccc(C)cc1 | -3.3% | -0.6 | -8.2% | ?
Fc1c(F)c(F)c(N/N=C/c2c[nH]c3ccccc23)c(F)c1F | ? | -65.4* | ? | -80.3%
O=C(COc1cccc2cccnc12)Nc1cccc(S(=O)(=O)N2CCCC2)c1 | 10µM* | -9.3 | ? | 10.4µM*
CCOC(=O)N1CCc2c(sc(NC(=O)c3ccc(Cl)s3)c2C(N)=O)C1 | -18.2% | nt | 13.1µM* | ?
Cc1noc2ncnc(Sc3ccccc3Cl)c12 | ? | -78.8* | nt | 35.8%
CC(=O)c1c(-c2ccccc2)[nH]c2ccccc12 | ? | ? | ? | 3.0%
CCOc1cc2[nH]c(=S)n(C(C)C)c(=O)c2cc1OCC | ? | -21.6 | 8.28µM* | nt
Cc1cc(=O)[nH]c(N/N=C/c2ccc(Cl)c([N+](=O)[O-])c2)n1 | 18.7% | ? | ? | 2.33µM*
CC(C)(C)OC(=O)[C@H]1[C@H](c2ccc([N+](=O)[O-])cc2)C2(C(=O)c3ccccc3C2=O)C2c3ccccc3C=NN21 (stereo partly specified) | ? | -34.7 | 1.85µM* | 13.1µM*
Cc1ccc(C)c(NC(=O)CCc2c(C)n(C)c3cc(-c4ccccc4C)nn3c2=O)c1 | nt | 0.5 | nt | nt
O=c1c(Cl)c(Cl)cnn1Cc1nnc(-c2ccccc2Br)o1 | ? | -99.2* | -5.1% | 5.1%
COc1ccc(CCNC(=O)CCCCn2c(=O)c3ccccc3n(CC(=O)Nc3ccc(C)cc3C)c2=O)cc1OC | nt | -8.5 | nt | nt
C=C(C)Cn1cnc2c(oc3nc4c(cc32)CCCC4)c1=O | 1.0% | 102.0 | 11.7µM* | 139.9%
COc1ccc(NC(=O)Nc2cccc(NC(C)=O)c2)c(OC)c1 | -4.1% | -1.9 | 11.7µM* | 11.1%
CCCNC(=O)COC(=O)/C=C/c1ccc(C)o1 | 26.7% | -6.8 | 30.9% | 11.6%
CCOc1ccccc1NC(=O)C(OC(=O)c1ccc(O)cc1)c1ccccc1 (stereo unspecified) | ? | 30.6 | ? | 11.7µM*
CC(C)c1nc(C(=O)N2CCCC(N3CCN(c4cccc(Cl)c4)CC3)C2)cs1 (stereo unspecified) | ? | -2.9 | 3.7µM* | ?
COc1ccc(S(=O)(=O)CCC(=O)N2CCN(c3ccc([N+](=O)[O-])cc3)CC2)cc1 | ? | ? | 15.2% | ?
CC1(C)CC(=O)C(Sc2nnc(-c3ccc(O)cc3)n2CC2CCCO2)C(=O)C1 (stereo unspecified) | 14.6% | 2.4 | 1.04µM* | nt
CC(=O)c1ccc(NC(=O)c2ccc3c(=O)n4c(nc3c2)CCCCC4)cc1 | ? | -30.5 | 18.4% | ?
SMILES | HCV inhibitor | HCMV inh | Pf growth 96h | Pf growth 48h
CNc1cc(C)c(C#N)c2nc3ccccc3n12 | -15.0% | 3.0 | ? | 7.1%
Cc1cccc(NC(=O)C(=O)c2cc(C)n(-c3ccccc3)c2C)c1C | nt | -18.2 | nt | nt
COc1ccc(-c2csc3ncnc(Nc4ccccc4)c23)cc1 | nt | -15.0 | nt | nt
COCCNC(=O)C1CCN(Cc2cc3ccccc3n2Cc2ccc(C)cc2)CC1 | nt | -6.7 | nt | nt
Cc1ccccc1NC(NC(=O)OCCn1c([N+](=O)[O-])cnc1C)C(Cl)(Cl)Cl (stereo unspecified) | 19.1% | 12.9 | -26.4% | ?
CC(C)Cn1c(=O)c2ccccc2n2c(CCC(=O)NCc3ccccc3Cl)nnc12 | nt | 30.4 | nt | nt
CCOC(=O)c1cnc(SCC(=O)Nc2sc(C)c(C)c2C#N)nc1N | -10.1% | -64.4* | 0.7% | 5.8%
Cc1ccnc(NC(=O)c2cccc(S(=O)(=O)N3CCCc4ccccc43)c2)c1 | ? | 21.9 | 1.85µM* | 1.85µM*
[O-]/C(=C(\C(=S)Nc1ccc(SC(F)F)cc1)[n+]1cccc(CO)c1)c1ccc(Cl)s1 | -25.3% | -20.0 | ? | -15.8%
O=S(=O)(c1ccccc1)N1CCC(O)(CSc2ccccc2)CC1 | ? | -32.9 | 0.0% | 5.1%
Cc1cc(C)c2cccc(N)c2n1 | 6.0% | -37.6 | -59.4% | 22.3%
Cc1cc(NC(=O)C2CCCC2)nc2c1c(=O)oc1ccccc12 | 10.2% | -22.2 | 56.0% | 30.7%
Cc1cccc(CCNC(=O)Cc2ccc(NC3=NC4CS(=O)(=O)CC4S3)cc2)c1 (stereo unspecified) | 16.6% | 8.0 | ? | 0.9%
C#CCOCCOCCOCCNc1nc(N2CCN(C(=O)CCCCCCCCCCNC(=O)[C@@H](CCSC)n3cc(CCO)nn3)CC2)nc(N2CCN(C(=O)CCCCCCCCCCNC(=O)[C@@H]([C@H](C)O)n3cc(C)nn3)CC2)n1 | -13.1% | -71.8* | 0.165µM* | 0.147µM*
COc1cc(CN2CCCC(C)C2)ccc1OCc1ccccc1 (stereo unspecified) | -10.8% | -20.3 | -14.4% | 1.0%
COc1ccc(S(=O)(=O)N(CC(=O)Nc2cccc(C(F)(F)F)c2)c2ccc(C)cc2)cc1 | nt | -35.5 | nt | nt
CCOc1ccccc1NC(=O)N(Cc1ccc(F)cc1)C1CCN(CC)CC1 | nt | -25.3 | nt | nt
Cc1ccc(-c2[nH]c3ccccc3c2C(C[N+](=O)[O-])c2ccco2)cc1 (stereo unspecified) | -17.5% | -4.6 | nt | 9.28µM*
O=C(NCc1ccccc1C(F)(F)F)C12CN(Cc3ccccc3)CC1C(c1ccc([N+](=O)[O-])cc1)=NO2 (stereo unspecified) | ? | 8.8 | ? | 3.29µM*
CCCCn1nc2cc(C(=O)NCC34CC5CC(CC(C5)C3)C4)ccc2c1OC | -29.8% | -8.2 | 14.7µM* | ?
O=c1c2ccccc2nnn1CSc1nnc(-c2ccco2)o1 | 8.2% | -16.9 | 1.17µM* | -2.6%
N=c1ccn2c(n1)O[C@H]1[C@H](O)[C@@H](CO)O[C@H]12 | -10.4% | -96.3* | 1.5% | 0.6%[0.00184 µM]
COc1ccc(-c2cc(C(=O)Nc3c(C)n(C)n(-c4ccccc4)c3=O)c3ccccc3n2)c(OC)c1 | -22.3% | -21.3 | 14.7µM* | 11.7µM*
O=C(COc1coc(CN2CCc3ccccc3C2)cc1=O)Nc1cccc(F)c1 | ? | 14.3 | 4.65µM* | 6.2%
Clc1ccc(CN2C3=NCCCN3c3ccccc32)c(Cl)c1 | ? | nt | 1.04µM* | ?
SMILES | HCV inhibitor | HCMV inh | Pf growth 96h | Pf growth 48h
COC(=O)c1cccc2c([N+](=O)[O-])c(NC(C)=O)cc(C(=O)OC)c12 | nt | 71.4 | nt | nt
O=C1CN(C(=O)C2CCCCC2)C(c2ccccc2)c2cc(F)ccc2N1 (stereo unspecified) | nt | 16.4 | nt | nt
Oc1ccc(CNc2ccccc2)c2cccnc12 | ? | nt | 37.5% | ?
Cc1ccc(N(C)C(=O)CC(C)S(=O)(=O)c2ccc3c(c2)NC(=O)CO3)cc1 (stereo unspecified) | 11.8% | -11.3 | 3.7µM* | 18.8%
CN1CCN(C(c2ccccc2Cl)c2sc3nc(-c4ccco4)nn3c2O)CC1 (stereo unspecified) | nt | 18.1 | nt | nt
COC(=O)CNc1nc(-c2ccncc2)nc2ccccc12 | -32.1% | 122.6 | -3.3%[5.75 µM] | -0.2%
